Reference: PubChem BioAssay (NCATS)
Inconclusive results are not listed. Calls of active or inactive are those of the source. The call rests on the fitted dose curve; in most records, active means well fitted curve in the direction sought with a large enough effect; inconclusive means small, poorly fitted or top-dose-only effect, or another doubt; inactive means no such curve, though single readings can be large; an effect the other way counts as inactive or inconclusive.

Columns and labels:
[1] = Cell Viability - SH-SY5Y (AID 544); conditions: SH-SY5Y neuroblastoma cell viability; viability change, negative = cytotoxic: at 92.2 µM (top of the series);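 further: cells exposed to compound for 40 hours; nearly all actives have a fitted effect of over 55% in size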
How it was run: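 SH-SY5Y, 1500 cells/well, 5 hr pre-incubation 37 °C; cpd 40 hr 37 °C; CellTiter-Glo 20 min RT; luminescence (ATP) read. qHTS concentration-response, Hill fit → AC50. Tamoxifen, doxorubicin as positive controls.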

[2] = Cell Viability - Renal Proximal Tubule (AID 545);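 further: cells exposed to compound for 40 hours; nearly all actives have a fitted effect of over 40% in size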
How it was run: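 Viability taken as intracellular ATP (CellTiter-Glo luminescence) after 40 hr, 37 °C compound treatment of primary proximal tubule cells from rat kidney, 1000 cells/well; Hill-equation fits of qHTS concentration-response data gave AC50.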

[3] = Cell Viability - Mesenchymal (AID 546);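 further: cells exposed to compound for 40 hours before reading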
How it was run: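 In this qHTS cytotoxicity format, glomerulus-derived human mesenchymal kidney cells received compound for 40 hr, then luciferase-based ATP quantitation. Concentration-response data were fitted with the Hill equation.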

[4] = Cellular Toxicity (caspase-3) Jurkat (AID 655); conditions: Jurkat caspase-3 activation, luminescence; caspase-3 activation: at 92.2 µM (top of the series), DMSO = 0%, tamoxifen = 100%;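 further: cells exposed to compound for 16 h at 37 °C before reading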
How it was run: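 Luminescent Caspase-Glo 3/7 read-out (20 min, room temperature) after 16 h compound treatment at 37 C of 5000 Jurkat cells per well. AC50 derived by Hill-equation fitting, scaled between DMSO basal and 100 uM tamoxifen stimulation.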

[5] = Cellular Toxicity (caspase-3) HUV-EC-C (AID 656)
How it was run: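 Luminescent Caspase-Glo 3/7 readout after 16 h, 37 °C compound exposure of HUV-EC-C endothelial cells, 1000 per well, complete medium. AC50 derived by Hill fitting, with DMSO as baseline and 100 uM tamoxifen as full activation.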

[6] = Cellular Toxicity (caspase-3) SHSY5Y (AID 657)
How it was run: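 Luminescent Caspase-Glo 3/7 read-out, 1 hr room temperature, follows 16 hours of compound treatment of SH-SY5Y cells at 37 °C. Normalization: DMSO basal, 10 uM staurosporine as 100%; AC50 values from Hill-equation concentration-response fits.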

[7] = Cellular Toxicity (caspase-3) BJ (AID 658);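 further: 0% = DMSO basal and 100% = 10 µM staurosporine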
How it was run: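 Plated BJ cells (1000/well) rested 5 hr, received compound for 16 hr at 37 °C, then Caspase-Glo 3/7 reagent for 1 hr at room temperature before luminescence reading.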

[8] = Cellular Toxicity (caspase-3) MRC-5 (AID 659);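 further: 0% = DMSO basal and 100% = 10 µM staurosporine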
How it was run: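 Apoptosis readout in MRC-5 cells: luciferase light generated after caspase 3/7 cleaves a peptide-aminoluciferin substrate, measured post 16 hr compound incubation at 37 °C.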

[9] = Cellular Toxicity (caspase-3) HepG2 (AID 654);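 further: cells exposed to compound for 16 hours before reading; 0% = DMSO alone and 100% = caspase signal from 100 µM tamoxifen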
How it was run: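 Luminescent Caspase-Glo 3/7 readout after 16 hr compound exposure of human hepatocellular carcinoma HepG2 cells at 37 °C; qHTS concentration-response, normalized DMSO = 0%, 100 uM tamoxifen = 100%; AC50 by standard Hill equation.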

O=C(O)CNC(=O)c1ccc([N+](=O)[O-])cc1
inactive: Potency [1] | Potency [2] | Potency [3] | caspase-3 activation [4] 1.61% | outcome [5] | outcome [6] | outcome [7] | outcome [8]

O=[N+]([O-])c1c(Cl)cc(Cl)cc1Cl
inactive: Potency [1] | Potency [2] | Potency [3] | caspase-3 activation [4] 0.558% | outcome [5] | outcome [6] | outcome [7] | outcome [8]

O=Cc1ccc(Cl)cc1
inactive: Potency [1] | Potency [2] | Potency [3] | Potency [9] | caspase-3 activation [4] -1.13% | outcome [5] | outcome [6] | outcome [7] | outcome [8]

CC(C)Nc1ccccc1
inactive: Potency [1] | Potency [2] | Potency [3] | Potency [9] | outcome [5] | outcome [6] | outcome [7] | outcome [8]

Cc1cc(C2(c3cc(C)c(O)cc3C)OS(=O)(=O)c3ccccc32)c(C)cc1O
inactive: Potency [1] | Potency [2] | Potency [3] | Potency [9] | caspase-3 activation [4] 2.78% | outcome [5] | outcome [6] | outcome [7] | outcome [8]

C(=C/c1ccccc1)/c1ccccc1
inactive: Potency [1] | Potency [2] | Potency [3] | Potency [9] | caspase-3 activation [4] 0.745% | outcome [5] | outcome [6] | outcome [7] | outcome [8]

COc1ccc(N=[N+]([O-])c2ccc(OC)cc2)cc1
inactive: Potency [1] | Potency [2] | Potency [3] | Potency [9] | caspase-3 activation [4] -8.89% | outcome [5] | outcome [6] | outcome [7] | outcome [8]

CC(=O)Nc1ccc(C)cc1
inactive: Potency [1] | Potency [2] | Potency [3] | Potency [9] | caspase-3 activation [4] 1.97% | outcome [5] | outcome [6] | outcome [7] | outcome [8]

CC(C=O)Cc1ccc(C(C)(C)C)cc1 (stereo unspecified)
inactive: Potency [1] | Potency [3] | Potency [9] | caspase-3 activation [4] 2.85% | outcome [5] | outcome [6] | outcome [7] | outcome [8]

COc1ccc(N)c(C)c1
inactive: Potency [1] | Potency [2] | Potency [3] | Potency [9] | caspase-3 activation [4] 0.894% | outcome [5] | outcome [7] | outcome [8]

Cc1cccc2sc(N)nc12
inactive: Potency [1] | Potency [2] | Potency [3] | Potency [9] | caspase-3 activation [4] -0.319% | outcome [5] | outcome [6] | outcome [7] | outcome [8]

CCOCCOCC
inactive: Potency [1] | Potency [2] | Potency [3] | Potency [9] | caspase-3 activation [4] 1.67% | outcome [5] | outcome [6] | outcome [7] | outcome [8]

NC(=O)/N=N/C(N)=O
inactive: Potency [1] | Potency [2] | Potency [3] | Potency [9] | caspase-3 activation [4] -2.04% | outcome [5] | outcome [6] | outcome [7] | outcome [8]

COc1ccc(N)c(OC)c1
inactive: Potency [1] | Potency [2] | Potency [3] | Potency [9] | caspase-3 activation [4] 0.6% | outcome [5] | outcome [7] | outcome [8]

N#CCc1ccccc1[N+](=O)[O-]
inactive: Potency [2] | Potency [3] | Potency [9] | caspase-3 activation [4] 1.28% | outcome [5] | outcome [6] | outcome [7] | outcome [8]

Cc1cccc(C(=O)O)c1[N+](=O)[O-]
inactive: Potency [1] | Potency [2] | Potency [3] | caspase-3 activation [4] 0.0965% | outcome [5] | outcome [6] | outcome [7] | outcome [8]

CCCCC(C=O)CC (stereo unspecified)
inactive: Potency [1] | Potency [2] | Potency [3] | Potency [9] | outcome [5] | outcome [6] | outcome [7] | outcome [8]

Cc1ccco1
inactive: Potency [1] | Potency [2] | Potency [3] | caspase-3 activation [4] 0.939% | outcome [5] | outcome [6] | outcome [7] | outcome [8]

Cc1cc(C)cc([N+](=O)[O-])c1
inactive: Potency [1] | Potency [2] | Potency [3] | Potency [9] | caspase-3 activation [4] -1.49% | outcome [5] | outcome [6] | outcome [7] | outcome [8]

CCCCN(CCO)CCCC
inactive: Potency [1] | Potency [2] | Potency [3] | Potency [9] | outcome [5] | outcome [6] | outcome [7] | outcome [8]

O=C1CCCCC1
inactive: Potency [1] | Potency [2] | Potency [3] | Potency [9] | outcome [5] | outcome [6] | outcome [7] | outcome [8]

Cc1ccc2ccccc2c1[N+](=O)[O-]
inactive: Potency [1] | Potency [3] | Potency [9] | caspase-3 activation [4] -0.271% | outcome [5] | outcome [6] | outcome [7] | outcome [8]

OC/C(Br)=C(\Br)CO
inactive: Potency [1] | Potency [2] | Potency [3] | Potency [9] | caspase-3 activation [4] 3.75% | outcome [5] | outcome [6] | outcome [7] | outcome [8]

CC(C)N(C)C
inactive: Potency [1] | Potency [2] | Potency [3] | Potency [9] | caspase-3 activation [4] -0.157% | outcome [5] | outcome [6] | outcome [7] | outcome [8]

Nc1cc(Cl)c(N)c(Cl)c1
inactive: Potency [2] | Potency [3] | Potency [9] | caspase-3 activation [4] 3.71% | outcome [5] | outcome [6] | outcome [7] | outcome [8]

Cc1ccc(C(C)(C)C)cc1
inactive: Potency [1] | Potency [2] | Potency [3] | Potency [9] | caspase-3 activation [4] 1.39% | outcome [5] | outcome [6] | outcome [7] | outcome [8]

COc1ccc(OC)cc1
inactive: Potency [1] | Potency [2] | Potency [3] | Potency [9] | outcome [5] | outcome [6] | outcome [7] | outcome [8]

CNc1ccc([N+](=O)[O-])cc1
inactive: Potency [1] | Potency [2] | Potency [9] | caspase-3 activation [4] -0.0856% | outcome [5] | outcome [6] | outcome [7] | outcome [8]

CCCCC(CC)COC(=O)CCCCC(=O)OCC(CC)CCCC (stereo unspecified)
inactive: Potency [1] | Potency [2] | Potency [3] | Potency [9] | caspase-3 activation [4] -0.708% | outcome [5] | outcome [6] | outcome [7] | outcome [8]

O=P(O)(OCc1ccccc1)OCc1ccccc1
inactive: Potency [1] | Potency [2] | Potency [3] | Potency [9] | caspase-3 activation [4] 1.88% | outcome [5] | outcome [6] | outcome [7] | outcome [8]

O=C(O)CN(CC(=O)O)CC(=O)O
inactive: Potency [1] | Potency [2] | Potency [3] | Potency [9] | caspase-3 activation [4] 1.43% | outcome [5] | outcome [6] | outcome [7] | outcome [8]

Oc1cccc(Nc2ccccc2)c1
inactive: Potency [1] | Potency [2] | Potency [9] | caspase-3 activation [4] 2.02% | outcome [5] | outcome [6] | outcome [7] | outcome [8]

Cc1ccc2nc(-c3ccc(N)cc3)sc2c1S(=O)(=O)O
inactive: Potency [1] | Potency [2] | Potency [3] | caspase-3 activation [4] -10.6% | outcome [5] | outcome [6] | outcome [7] | outcome [8]

COC(=O)c1ccccc1
inactive: Potency [1] | Potency [2] | Potency [3] | Potency [9] | caspase-3 activation [4] 2.94% | outcome [5] | outcome [6] | outcome [7] | outcome [8]

CC/C(C)=N/O
inactive: Potency [1] | Potency [2] | Potency [3] | Potency [9] | caspase-3 activation [4] -0.144% | outcome [5] | outcome [7] | outcome [8]
